# PKM2 inhibitor = inhibitors of human pyruvate kinase M2. P14618. purified PKM2, ATP generation, Kinase-Glo luminescence. Potency, µM (titrated, usually from 57.5 µM), inactives show at the top dose activity change, negative = inhibition, actives largely listed as inhibitors. actives 0.058% (n = 260,000). AID 1634; also: potency is read from the fitted curve at half-maximal effect; nearly all actives have a fitted effect of over 60% in size
#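 Coupled luciferase luminescence (Kinase-Glo) detects ATP generated from 0.1 mM ADP and 0.5 mM PEP in imidazole buffer pH 7.2 with KCl, MgCl2; 1 h at room temperature. Enzyme at intermediate activity; normalized to uninhibited and no-enzyme controls.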
# PKM2 inh dose = PKM2 (human) inhibition, concentration-response confirmation; shares compounds with PKM2 inhibitor; purified hPK-M2, Kinase-Glo ATP luminescence, 1 h; Potency, µM (top dose mostly 57.5 µM), for inactives: at the top dose activity change, negative = inhibition, usual class: inhibitors; actives 50% (n = 55); AID 2263
# FLuc counter = counter-screen for pyruvate kinase M2 inhibitors: firefly luciferase inhibition; shares compounds with PKM2 inhibitor; Kinase-Glo firefly luciferase, luminescence, 8 min; actives 30% (n = 55); Potency, µM (series often up to 57.5 µM), for inactives: at the top dose activity, negative = inhibition, most hits filed as inhibitors
# PKM2 inh LDH = confirmation of human pyruvate kinase M2 inhibitors, coupled readout; Potency, µM (top dose mostly 57.5 µM), for the others: top-dose activity change, negative = inhibition, usual class: inhibitors; purified hPK-M2, LDH-coupled NADH fluorescence kinetic; 55 tested, under 10 active; shares compounds with PKM2 inhibitor; AID 2267
# An asterisk follows results filed as active; ? = inconclusive; . = no result shown. The sample as a whole holds a higher share of hits than the screen did. Calls follow the shape of the dose curve; as a rule, active = well fitted curve in the direction sought with a large enough effect; inconclusive = small, poorly fitted or top-dose-only effect, or another doubt; inactive = no such curve, though single readings can be large; an effect the other way counts as inactive or inconclusive.
SMILES,PKM2 inhibitor,others
COc1ccc(S(=O)(=O)N2CCN(C(=O)c3cccs3)CC2)cc1,80.0%,
COc1ccccc1N1C(=O)C=C(Sc2nc(C)cc(C)n2)C1=O,30.3%,
Cc1cc(NC(=O)CSc2ccc(-c3ccc(F)cc3)nn2)no1,70.4%,
COc1cc(C(=O)NCC(=O)N2CCN(S(=O)(=O)c3cc(C)ccc3C)CC2)cc(OC)c1OC,32.3%,
Cc1nn(C)c(Sc2ccccc2N)c1[N+](=O)[O-],91.9%,
COc1ccc(CNC(=O)C2CCN(S(=O)(=O)c3ccc(Br)s3)CC2)cc1,42.7%,
N#CC1=C(N)NC(SCC(=O)Nc2ccccc2)=C(C#N)C12CCCC2,42.1%,
Cc1nn(CC(=O)N/N=C/c2ccc3c(c2)OCO3)c(C)c1Br,31.3%,
O=C(O)/C=C/C(=O)c1ccc2c(c1)NC(=O)CO2,40.3%,
Cc1ccc2nc(-c3ccccn3)[nH]c2c1,15.8µM*,
COc1ccc2cc(/C(C)=N/NC(=O)C3CC3)ccc2c1,33.9%,

# Screens (PubChem)
